Assay outcomes as filed in PubChem BioAssay.
An excerpt weighted towards active compounds, which were near 19% of everything screened.
RORg inh – qHTS for inhibitors of ROR gamma transcriptional activity. Nuclear receptor ROR-gamma (Mus musculus), P51450. AID 2551, 2010. Potency, µM (top dose mostly 53.6 µM), for inactives: at the top dose activity change, negative = inhibition, actives largely listed as inhibitors. actives 5.4% (n = 310,000). Drosophila S2 Gal4-RORgamma UAS-luciferase reporter, 20 h; also: nearly all actives have a fitted effect of over 60% in size
Target sequence (P51450 whole entry, looked up, the tested form may be a part): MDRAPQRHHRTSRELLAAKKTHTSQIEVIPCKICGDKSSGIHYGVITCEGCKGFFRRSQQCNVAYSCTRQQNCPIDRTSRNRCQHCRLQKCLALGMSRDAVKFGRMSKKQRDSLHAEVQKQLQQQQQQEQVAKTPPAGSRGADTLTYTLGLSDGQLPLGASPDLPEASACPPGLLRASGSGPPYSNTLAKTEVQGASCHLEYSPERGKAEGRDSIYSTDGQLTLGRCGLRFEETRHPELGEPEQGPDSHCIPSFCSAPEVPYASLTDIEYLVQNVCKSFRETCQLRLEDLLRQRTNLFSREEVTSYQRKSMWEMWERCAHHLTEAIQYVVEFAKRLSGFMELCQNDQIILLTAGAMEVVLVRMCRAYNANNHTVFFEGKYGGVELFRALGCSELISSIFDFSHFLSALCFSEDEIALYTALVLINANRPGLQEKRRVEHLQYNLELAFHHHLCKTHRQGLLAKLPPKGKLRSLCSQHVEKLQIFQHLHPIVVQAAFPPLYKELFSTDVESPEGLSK
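Luminescence from a UAS-regulated Photinus luciferase reporter in stably transfected Drosophila Schneider cells is measured; decreased signal marks ROR gamma inhibition. Fusion expression is induced by 700 uM copper sulfate for 20 hr.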
TDP1 inh – qHTS Assay for Inhibitors of Tyrosyl-DNA Phosphodiesterase (TDP1); recombinant TDP1, AlphaScreen DNA substrate cleavage; Potency, µM (top dose mostly 130 µM), inactives show at the top dose activity change, negative = inhibition, actives largely listed as inhibitors; actives 0.28% (n = 350,000); AID 485290, 2010; also: nearly all actives have a fitted effect of over 40% in size
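Recombinant human Tdp1 (E. coli-expressed, 1 nM final) preincubated with compounds 15 min at room temperature, then 5'-biotin/3'-phosphotyrosine-FITC DNA substrate (15 nM final) added for 5 min. AlphaScreen beads (10 ug/ml final) added 10 min; cleavage lowers signal.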
DT40 TDP1 CPT – qHTS for Inhibitors of human tyrosyl-DNA phosphodiesterase 1 (TDP1): qHTS in cells in presence of CPT. chicken DT40 Tdp1-/-;hTDP1 cells + 20 nM CPT, ATP luminescence, 48 h. Potency, µM (highest dose often 46.2 µM), without a hit: top-dose activity change, negative = growth inhibition, usual class: inhibitors. actives 12% (n = 420,000); also: nearly all actives have a fitted effect of over 55% in size
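Chicken DT40 Tdp1-/- cells stably complemented with human TDP1 were seeded at 400 cells/well in medium containing 20 nM camptothecin, exposed to pin-transferred compounds, and grown at 37 °C for at least 48 hr. Viability was read as ATP luminescence.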
DT40 TDP1 no CPT – qHTS for Inhibitors of human tyrosyl-DNA phosphodiesterase 1 (TDP1): qHTS in cells in absence of CPT; DT40 Tdp1-/- hTDP1 cells, no CPT, ATP luminescence, 48 h; Potency, µM (series often up to 46.2 µM), for the others: at the top dose activity change, negative = growth inhibition, hits mostly inhibitors; actives 15% (n = 420,000); AID 686978, 2013; also: nearly all actives have a fitted effect of over 55% in size
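Readout: luminescence from CellTiter-Glo after 30 min in the dark at RT. Cells: DT40 Tdp1-/- with stable hTDP1, 400/well. Exposure: compounds alone, ≥48 hr, 37 °C.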
VP16 counter – VP16 counterscreen qHTS for inhibitors of ROR gamma transcriptional activity | Drosophila S2 Gal4-VP16 UAS-luciferase, luminescence, 20 h | Potency, µM (titrated, usually from 53.6 µM), for the others: at the top dose activity, negative = inhibition, usual class: inhibitors | actives 3.5% (n = 310,000);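 also: Gal4-VP16 expression switched on by copper sulfate through the metallothionein promoter; nearly all actives have a fitted effect of over 50% in size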
* marks the source's active call; other numbers are inactive results; ? = inconclusive; · = no result shown; [ ] = dose if it differs, or a comment. Calls follow the shape of the dose curve; as a rule, active = well fitted curve in the direction sought with a large enough effect; inconclusive = small, poorly fitted or top-dose-only effect, or another doubt; inactive = no such curve, though single readings can be large; an effect the other way counts as inactive or inconclusive. % is scaled to controls: 0 for no effect and ±100 for the full control effect; potency is read from the fitted curve at half-maximal effect.

SMILES | RORg inh | TDP1 inh | DT40 TDP1 CPT | DT40 TDP1 no CPT | VP16 counter
O=C(CCCn1c(=S)[nH]c2cc3c(cc2c1=O)OCO3)NCCc1ccc(Cl)cc1 | · | · | -1% | -7% | ·
Cc1nc2ncccn2c1-c1csc(Nc2ccc(N(C)C)cc2)n1 | -14% | 12% | 0.0052µM* | 0.018µM* | 8%
COc1ccc(CN2C(=O)CN(S(C)(=O)=O)CC2(C)C(=O)Nc2c(C)cccc2C)cc1 (stereo not given) | · | · | 8% | 20% | ·
COc1cc(/C=C/c2cccc[n+]2C)ccc1OCC(=O)Nc1ccccc1C | -8% | · | -8% | 0% | -8%
COc1ccc(N2C(=NC(=O)C3CCCCC3)SC3CS(=O)(=O)CC32)cc1 (stereo not given) | -10% | 0% | -13% | 22% | 0%
CCc1ccc(-c2nc(CSCC(=O)NCc3ccco3)c(C)o2)cc1 | 0.4µM* | 0% | ? | ? | 2µM*
CC(C)C(=O)Nc1ccccc1OCc1cc(=O)n2ccccc2n1 | · | 0% | -1% | -15% | ·
COc1ccc(Cc2nc3ccc(C(=O)NC4CCOC4)cc3o2)cc1OC (stereo not given) | · | · | 12µM* | ? | ·
CC(=O)Nc1cc(-c2ccc(CO)cc2)cn2c(-c3cccc(C(F)(F)F)c3)cnc12 | · | · | 18µM* | 23µM* | ·
Cc1ccc(NC(=O)C(c2ccccc2)N2CCN(CC(=O)N3CCOCC3)CC2)cc1Cl (stereo not given) | · | 28µM* | -1% | -14% | ·
COc1ccc(CN2CCN(CCc3ccccc3)C(CCO)C2)c(O)c1 (stereo not given) | 13% | 0% | -11% | -14% | -16%
C/C(=C1/C(=O)N(c2ccc([N+](=O)[O-])cc2)N=C1c1ccccc1)N(C)C | ? | 11% | · | · | 14µM*
CC1(C)N=C(N)N=C(N)N1c1ccc(OCC(=O)N2CCOCC2)c(Cl)c1 | · | · | 0.41µM* | 0.37µM* | ·
Cc1cccc(CN2CCN(CC(=O)NCCCN3CCN(c4ccc(F)cc4)CC3)C2=O)c1 | -7% | 2% | 11µM* | ? | -12%
Cc1ccc(-n2ncc(C(=O)Nc3ccc4c(c3)OCO4)c2C2CCN(C(=O)OC(C)(C)C)CC2)c(C)c1 | · | 11% | ? | 29µM* | ·
CC(=O)c1cn(CCOc2ccccc2C)c2ccccc12 | ? | · | 8.2µM* | 5.8µM* | 4.5µM*
N=c1ccn(Cc2ccccc2Cl)cc1 | 13% | 0% | 5.2µM* | 4.6µM* | -4%
O=C(N1CCOCC1)N1CCN(c2ccccc2)CC1 | 23% | 1% | 7% | 7% | -4%
COc1cc(-c2cc(C(=O)NCCc3ccc(S(N)(=O)=O)cc3)c3ccccc3n2)cc(OC)c1OC | -4% | 7% | 4.1µM* | 3.3µM* | -4%
O=C(CN1C(=O)CCn2nc(-c3ccccc3)cc21)NCc1ccc(Cl)cc1 | · | 5% | 2% | -12% | ·
N/C(COc1ccc(Cl)cc1Cl)=N\NS(=O)(=O)c1ccccc1 | ? | 3% | -12% | -3% | ?
N#CC1=C2SCC(O)(c3ccccc3)N2C(=O)CC1c1ccccc1 (stereo not given) | 10%[10 µM] | 5% | 1.3µM* | 1.6µM* | 0%
O=S1(=O)CC(N2CCN(Cc3ccccc3F)CC2)CN1Cc1cn(Cc2cccc(Cl)c2)nn1 (stereo not given) | · | · | ? | 21µM* | ·
O=C(N=Nc1c(O)[nH]c2ccccc12)c1ccc(CN2CCOCC2)cc1 | -3% | 5% | -27% | ? | -8%
N/C(=N\c1nc2ccccc2o1)NC(=O)/C=C/c1ccccc1 | -42% | 5% | ? | 18µM* | -20%
SMILES | RORg inh | TDP1 inh | DT40 TDP1 CPT | DT40 TDP1 no CPT | VP16 counter
O=C(C1CCC(Cn2c(=O)c3sccc3n(Cc3ccccc3F)c2=O)CC1)N1CCOCC1 (stereo not given) | · | 3% | 16µM* | ? | ·
Cc1cc(C(F)(F)F)nc(Nc2nc(C)c3ccccc3n2)n1 | 6.3µM* | 7% | -13% | 9% | ?
COc1ccccc1-c1noc(CCC(=O)Nc2cccc(C)c2)n1 | 39% | 3% | ? | ? | 3%
CC1CCCN(c2ncnc3c2cnn3-c2ccc(Cl)cc2)C1 (stereo not given) | -41% | · | 2% | -27% | -75%
COc1ccc(CC2S/C(=N/N=C/c3ccc(O)cc3)NC2=O)cc1 (stereo not given) | -32% | 0% | 5% | -18% | -5%
CCc1nc(SCC(=O)N2CCC(C)CC2)c2c(=O)n(C)c(=O)n(C)c2n1 | ? | 0% | ? | 26µM* | -3%
O=C(C1CCN(C2CC(=O)N(c3ccc(F)cc3)C2=O)CC1)N1CCOCC1 (stereo not given) | 13µM* | -5% | ? | -23% | ?
CC(Oc1ccc(Br)cc1)C(=O)Nc1ccc(S(=O)(=O)N(C)C2CCN(C)CC2)cc1 (stereo not given) | · | -10% | 12µM* | 6.5µM* | ·
CCN1C(=O)/C(=C2/Sc3ccccc3N2CC)SC1=S | -27%[1.91 µM] | · | -12% | ? | 3%
COc1ccc(NC(=O)COC(=O)c2ccc(S(=O)(=O)N3CCCC3)cc2)cc1OC | · | 1% | 4% | 23% | ·
COC(C[C@H]1O[C@@H]1[C@H](O)[C@H](C)OCc1ccccc1)OC | · | · | -5% | -5% | ·
COc1ccc(OC)c(C(=O)c2c(C)oc3cc(Br)c(O)c(CN(C)C)c23)c1 | · | · | ? | 21µM* | ·
NCCNC(=O)Cn1c(=O)c2c3c(sc2n(Cc2ccccc2)c1=O)CCCC3 | 16% | · | 21µM* | 23µM* | 4%
CN(C)c1ccc(Nc2cc(Cl)ncn2)cc1 | 30% | · | ? | -13% | -4%
